Out of some 220,000 compounds screened, about 830 (0.38%) were called active.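 The calls were made as follows: active = compound inhibiting the enzyme by more than half at any dose during confirmatory dose-response retesting; inconclusive = strong single-dose inhibitors picked by rank but not retested; inactive = the rest.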 These entries were drawn from the full list. Measured potencies and affinities stand elsewhere.
biological target: Leucine aminopeptidase (Plasmodium falciparum (isolate 3D7)) (UniProt Q8IL11); test: P. falciparum M17LAP inhibitors, primary screen, biochemical, fluorogenic H-Leu-NHMec substrate, 1536-well (AID 1619); settings: recombinant M17LAP, H-Leu-NHMec fluorogenic kinetic assay; at 30 µM; stronger effect = higher value;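 also: plate controls were full reaction with DMSO carrier for no effect and no enzyme background for full effect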
Sequence (Q8IL11 whole entry, looked up): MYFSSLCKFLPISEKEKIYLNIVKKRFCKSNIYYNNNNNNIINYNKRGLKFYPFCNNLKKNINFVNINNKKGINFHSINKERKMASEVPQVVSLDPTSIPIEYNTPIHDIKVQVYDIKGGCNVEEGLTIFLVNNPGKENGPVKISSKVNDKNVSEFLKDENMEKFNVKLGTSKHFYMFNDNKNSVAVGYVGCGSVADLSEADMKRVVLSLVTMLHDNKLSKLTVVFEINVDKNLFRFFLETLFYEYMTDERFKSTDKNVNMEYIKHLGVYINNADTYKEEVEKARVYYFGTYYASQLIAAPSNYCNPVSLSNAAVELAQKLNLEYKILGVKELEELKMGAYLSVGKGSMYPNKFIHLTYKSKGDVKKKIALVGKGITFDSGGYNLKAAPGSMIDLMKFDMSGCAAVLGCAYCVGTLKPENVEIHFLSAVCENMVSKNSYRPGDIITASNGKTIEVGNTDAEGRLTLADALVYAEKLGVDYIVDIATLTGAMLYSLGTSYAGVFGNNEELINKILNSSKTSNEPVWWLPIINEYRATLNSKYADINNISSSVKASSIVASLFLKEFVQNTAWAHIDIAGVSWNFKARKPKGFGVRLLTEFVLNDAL

Row | SMILES | inhibition
1 | Cc1cccc(NC(=O)CSc2nc3nc(C)cc(C)c3c(=O)[nH]2)c1 | 15.8% (inactive)
2 | Cc1cccc(NC(=O)CSc2nc3c(c(=O)[nH]2)CCC3)c1C | 49.7% (inactive)
3 | CC(=O)Nc1c(O)nc(SCC(=O)Nc2c(C)cccc2C)[nH]c1=O | 13.4% (inactive)
4 | Cc1cccc(NC(=O)CSc2nc3c(c(=O)[nH]2)CCCC3)c1C | 12.7% (inactive)
5 | Cc1cccc(NC(=O)CSc2nc(C)c(Cc3ccccc3)c(=O)[nH]2)c1 | -0.73% (inactive)
6 | CC(=O)Nc1c(O)nc(SCC(=O)Nc2ccc(C(C)=O)cc2)[nH]c1=O | 21.4% (inactive)
7 | S=c1[nH]ncn1/N=C/c1cccc(Oc2ccccc2)c1 | 13.2% (inactive)
8 | Cc1ccc(CNc2ccc(S(=O)(=O)N3CCOCC3)cc2[N+](=O)[O-])cc1 | -4.05% (inactive)
9 | CCCC1C2C(=O)N(c3ccccc3)C(=O)C2ON1c1ccccc1 (centres undefined) | -10.4% (inactive)
10 | CCc1ccc(OC(=O)c2ccn(CC)n2)cc1 | 2.96% (inactive)
11 | CCOC(=O)c1c(C)[nH]c(C)c1C(=O)COC(=O)c1ccc(O)cc1 | 0.26% (inactive)
12 | Cc1ccc(NC(=O)c2ccccc2-c2ccccc2C(=O)O)cc1C | 4.01% (inactive)
13 | O=C(O)c1ccccc1-c1ccccc1C(=O)Nc1ccccc1 | -2.4% (inactive)
14 | O=C(CSc1nc2ccc(NC(=O)C3CCCCC3)cc2s1)NCC1CCCO1 (centres undefined) | 2.95% (inactive)
15 | O=C(Nc1ccc(N2C(=O)C3CCCCC3C2=O)cc1Cl)c1cccs1 (centres undefined) | -2.37% (inactive)
16 | COCCn1c(C)cc(C(=O)COC(=O)c2ccc[nH]c2=O)c1C | 49.1% (inactive)
17 | Cc1ccc(-n2c(C)cc(C(=O)COC(=O)C3=NNC(=O)CC3)c2C)cc1 | 30.1% (inactive)
18 | Cc1ccc(-n2c(C)cc(C(=O)COC(=O)c3c(C)noc3C)c2C)cc1 | 0.29% (inactive)
19 | Cc1cc(C(=O)COC(=O)C2=NNC(=O)CC2)c(C)n1-c1ccccc1 | 7.43% (inactive)
20 | Cc1cc(C(=O)COC(=O)c2ccc[nH]c2=O)c(C)n1C | 14.9% (inactive)
21 | Cc1cc(C(=O)COc2ccccc2C(N)=O)c(C)n1C1CC1 | -2.25% (inactive)
22 | Cc1cc(C(=O)COC(=O)c2ccc[nH]c2=O)c(C)n1-c1ccccc1F | 8.77% (inactive)
23 | Cc1cc(C(=O)COC(=O)c2ccc(O)cc2)c(C)n1CCc1ccc(F)cc1 | 13.2% (inactive)
24 | CCCn1c(SCC(=O)NC(=O)Nc2ccc(C)cc2C)n[nH]c1=O | -6.72% (inactive)

Row | SMILES | inhibition
25 | O=C(Cn1ccc([N+](=O)[O-])n1)NCCc1c[nH]c2ccccc12 | -5.35% (inactive)
26 | C=CCn1c(=O)c2ccccc2n2c(SCC(=O)Nc3sc(C(=O)N(CC)CC)c(C)c3C(=O)OCC)nnc12 | 1.64% (inactive)
27 | O=C(N/N=C/c1ccc2c(c1)OCO2)c1cc(-c2ccc(F)cc2)nc2ccccc12 | 8.91% (inactive)
28 | CCCCn1nnnc1NCc1ccc(N2CCCC2)cc1 | 2.89% (inactive)
29 | COc1cccc(-n2cn[nH]c2=S)c1 | -0.99% (inactive)
30 | O=C(NC1CCCC1)C(c1ccc(N2CCOCC2)cc1)N(Cc1ccco1)C(=O)c1ccco1 (centres undefined) | 6.04% (inactive)
31 | Cc1ccc(-n2c(C)cc(C(=O)COc3c(CO)cc(F)cc3CO)c2C)cc1C | 11.4% (inactive)
32 | CCOC(=O)c1cc(C)n(-c2ccc(OC)c(OC)c2)c1C | 0.75% (inactive)
33 | COCC(=O)OCC(=O)c1cc(C)n(-c2ccc(Br)cc2)c1C | 1.88% (inactive)
34 | CCC(=O)OCC(=O)c1cc(C)n(-c2ccc(Br)cc2)c1C | 0.2% (inactive)
35 | COc1cc(C(=O)Nc2ccccc2-c2nnn(CC(N)=O)n2)cc(OC)c1OC | -3.22% (inactive)
36 | C=CCn1c(-c2cccnc2Cl)nc2cc(Cl)c(Cl)cc21 | -5.48% (inactive)
37 | Cc1noc(C)c1C(=O)NCCCc1ccccc1 | 6.89% (inactive)
38 | Cc1cc(C(=O)OCC(=O)N2CC(C)CC(C)C2)c(C)o1 (centres undefined) | 40.9% (inactive)
39 | Cc1cc(C(=O)OCC(=O)N2c3ccccc3CC2C)c(C)o1 (centres undefined) | -1.01% (inactive)
40 | O=C(O)c1cc2c(ccc3ccccc32)o1 | 6.36% (inactive)
41 | O=C(Cn1ccc2ccccc2c1=O)NCC1COc2ccccc2O1 (centres undefined) | 10.9% (inactive)
42 | Cn1c(=O)oc2cc(S(=O)(=O)N3CCC(C(=O)NCC4COc5ccccc5O4)CC3)ccc21 (centres undefined) | 3.08% (inactive)
43 | O=C(CCC1COc2ccccc2O1)NCC1COc2ccccc2O1 (centres undefined) | 15.9% (inactive)
44 | Cc1nn(C)c(C)c1S(=O)(=O)N1CCC(C(=O)NCC2COc3ccccc3O2)CC1 (centres undefined) | 17.1% (inactive)
45 | O=C(CN1C(=O)C2C3C=CC(C3)C2C1=O)NCc1ccccc1 (centres undefined) | 18.9% (inactive)
46 | CCC1Oc2ccc(C)cc2N(CC(=O)NCC2COc3ccccc3O2)C1=O (centres undefined) | 16.1% (inactive)
47 | Cn1c(C(=O)O)c(CC(=O)Nc2ccc3c(c2)OCCO3)c2ccccc21 | -6.24% (inactive)
48 | Cn1c(=O)cc(SCC(=O)NCC2COc3ccccc3O2)c2ccccc21 (centres undefined) | -4.89% (inactive)

Row | SMILES | inhibition
49 | CCOc1ccc(NC(=O)CSc2nc3c([nH]c4ccccc43)c(=O)n2C)cc1 | 1.51% (inactive)
50 | CC(C)(C)c1cn(-c2ccccc2)c(=S)[nH]1 | 1.06% (inactive)
51 | O=c1c(Cc2ccc(F)cc2)c(O)ccn1Cc1ccc(F)cc1 | -0.83% (inactive)
52 | CS(=O)(=O)N1CCC(C(=O)O)CC1 | -6.86% (inactive)
53 | CCOC(=O)c1c(NC(=O)CC2SC(N)=NC2=O)sc2c1CCC(C)C2 (centres undefined) | 3.54% (inactive)
54 | COC(=O)C(NC(=O)C(C)Oc1ccccc1)C(C)C (centres undefined) | 1.41% (inactive)
55 | COc1ccc(C2=NN(c3nc(C(=O)O)cs3)C(O)(C(F)(F)F)C2)c(OC)c1 (centres undefined) | 26.5% (inactive)
56 | CN(C)S(=O)(=O)c1ccc(Cl)c(NC(=O)COC(=O)c2cc(-c3ccccc3)nc3ccccc23)c1 | 15.3% (inactive)
57 | C[C@H](NC(=O)OCc1ccccc1)C(=O)NNC(=O)[C@H](Cc1ccccc1)NC(=O)OC(C)(C)C | 12.1% (inactive)
58 | COc1cc(C2/C(=C(\O)c3cc(C)ccc3C)C(=O)C(=O)N2CCN(C)C)ccc1O (centres undefined) | -5.88% (inactive)
59 | Cc1ccc2nc(-c3ccc(NC(=O)CN4CCN(C(=O)c5ccco5)CC4)cc3)sc2c1 | 4.66% (inactive)
60 | O=C(CN1CCN(Cc2ccccc2)CC1)NCC1COc2ccccc2O1 (centres undefined) | 17% (inactive)
61 | O=C(CN1C(=O)c2ccccc2C1=O)NCC1CCCO1 (centres undefined) | 10.2% (inactive)
62 | CC1CCCCC1NC(=O)COC(=O)c1ccc(N(C)C)cc1 (centres undefined) | -9.99% (inactive)
63 | CCOC(=O)C1C(=O)NC(N2CCN(CC)CC2)=NC1c1ccccc1 (centres undefined) | 2.42% (inactive)
64 | Nc1nc(SCC(=O)Nc2ccccc2)[nH]c(=O)c1-c1ccccc1 | 8.35% (inactive)
65 | COc1ccc(Cc2c(O)nc(SC)n(C(C)=O)c2=O)cc1 | -1.99% (inactive)
66 | COc1ccccc1NC(=O)CSc1nc(O)c(Cc2ccccc2)c(=O)[nH]1 | 35.1% (inactive)
67 | O=C(CSc1nc(O)c(Cc2ccccc2)c(=O)[nH]1)Nc1ccccc1 | 51.3% (inactive)
68 | COc1ccc(-c2noc(CSc3nc(N)c(-c4ccccc4)c(=O)[nH]3)n2)cc1OC | -5.97% (inactive)
69 | COc1ccc(-n2c(SCC(=O)N3CCOCC3)nc(O)c(Cc3ccccc3)c2=O)cc1 | 20.3% (inactive)
70 | COc1ccc(-c2noc(CSc3nc(N)c(-c4ccccc4)c(=O)[nH]3)n2)cc1 | 10.2% (inactive)
71 | Nc1nc(SCC(=O)Nc2ccc(Cl)cc2)[nH]c(=O)c1-c1ccccc1 | 13.7% (inactive)
72 | CCOCCCNC(=O)CCNC(=O)c1cc(OC)c(OC)c(OC)c1 | 3.56% (inactive)

Row | SMILES | inhibition
73 | CCN(CC)S(=O)(=O)c1ccc(C(=O)NCCN2C(=O)S/C(=C\c3cccnc3)C2=O)cc1 | -4.15% (inactive)
74 | [N-]=C=C1C(=S)NC(=O)[C@H]([n+]2ccccc2)[C@H]1c1ccc(Cl)cc1 | 6.14% (inactive)
75 | COc1cc(NC(=O)c2ccccc2Cl)c(OC)cc1NC(=O)CN1CCCCC1 | 13.6% (inactive)
76 | CC(=O)Nc1ccc(C(=O)CSc2nnnn2C2CCCC2)cc1 | 11.4% (inactive)
77 | O=C(Cc1ccccc1)NCC(=O)OC(c1ccccc1)c1ccccc1 | 0.75% (inactive)
78 | OC(C#CCN1CCCC1)c1ccccc1 (centres undefined) | 9.35% (inactive)
79 | O=S(=O)(c1ccccc1)n1ccc2cccnc21 | 7.22% (inactive)
80 | Cc1ccc(S(=O)(=O)CCC(=O)NCc2ccccc2Cl)cc1 | 22.9% (inactive)
81 | Cc1ccc(C)c2nc3sc(C(=O)N4CCCc5ccccc54)c(N)c3cc12 | 8.65% (inactive)
82 | O=C1C2C(c3ccccc3)C=CC(c3ccccc3)C2C(=O)N1C1CCCCC1 (centres undefined) | 4.34% (inactive)
83 | COc1cccc(NC(=O)CSc2ncnc3c2oc2ccccc23)c1 | 2.46% (inactive)
84 | COCCn1c(SCC(=O)Nc2cccc(OC)c2)nc2c(oc3ccccc32)c1=O | -1.96% (inactive)
85 | CCC(Sc1ncccc1C(=O)Oc1cccc([N+](=O)[O-])c1)C(=O)Nc1ccccc1OC (centres undefined) | 46.5% (inactive)
86 | CCOC(=O)c1cccnc1SCC(=O)Nc1ccc(C)cc1 | 3.41% (inactive)
87 | CCN(C(=O)CSc1ncccc1C(=O)Oc1cccc([N+](=O)[O-])c1)c1cccc(C)c1 | -2.44% (inactive)
88 | CSc1cccc(NC(=O)CSc2ncccc2C(=O)Oc2cccc([N+](=O)[O-])c2)c1 | 53% (inactive)
89 | O=C(N1CCCCC1)N1CCCN(C(=O)N2CCCCC2)CC1 | 7.89% (inactive)
90 | O=C(COc1ccc2ccccc2c1)Nc1ccc(S(=O)(=O)N2CCCCCC2)cc1 | -9.55% (inactive)
91 | O=C(Nc1nc(=O)c2ccccc2s1)c1ccccc1 | 6.62% (inactive)
92 | Cc1ccc(C(=O)Nc2nnc(C)s2)cc1 | 11.4% (inactive)
93 | CC(=O)Cc1nsc(NC(=O)c2ccccc2)n1 | 9.29% (inactive)
94 | Cc1ccc(C(=O)Nc2nccs2)cc1 | 2.76% (inactive)
